From PubChem BioAssay
The source made the active and inactive calls.

Key:
Albumin (Bos taurus) = Albumin (Bos taurus) (UniProt P02769); experiment: compounds binding labelled BSA control protein – biochemical, small-molecule microarray, Alexa647 label, 635/667 nm fluorescence, artefact control for SMM control protein annotation, profiling panel (AID 1118); conditions: BSA-A647 binding, fluorescence 635 nm, higher = more signal;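 note: score merges 667 nm emission intensity and signal-to-noise per printed compound spot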
[1] = probe aXIP binding to arrayed compounds – biochemical, NeuroSMM set, 635/667 nm fluorescence, primary screen (AID 1119); conditions: small-molecule microarray, higher = more signal, called active from +8 up or from −8 down;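 note: probe is the protein aXip251-270 applied at 1 µg/mL to compound-printed slides; binding of probe to printed compounds measured as 667 nm fluorescence plus signal to noise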
[2] = probe aNOTCH3 binding on compound microarray – biochemical, small-molecule microarray, 635/667 nm fluorescence, primary screen (AID 1120); conditions: higher = more signal;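 note: probe is a biotin-tagged antibody raised against NOTCH3 rather than NOTCH3 protein; score merges spot fluorescence near 667 nm with spot signal to noise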
[3] = probe aNOTCH2 binding on compound microarray – biochemical, small-molecule microarray, 635/667 nm fluorescence, primary screen (AID 1121); conditions: higher = more signal;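 note: score merges feature fluorescence read at 667 nm with its signal to noise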
[4] = molecular target: Carbonic anhydrase 2 (Homo sapiens) (UniProt P00918); experiment: compounds binding carbonic anhydrase 2 – biochemical, small-molecule microarray, Alexa647-labelled CAII, profiling panel (AID 1122); conditions: CAII-A647 binding fluorescence, higher = more signal
[5] = COS7 lysate on small-molecule microarray, probe aHis, 635 nm (AID 1123); conditions: COS7 cell lysate, fluorescence, higher = more signal;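 note: z-score combines 667nm fluorescence intensity with signal-to-noise per printed compound spot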
[6] = probe aLAP1 signal on lysate-treated microarray – cell lysate, small-molecule microarray, COS7 lysate, primary screen (AID 1124); conditions: probe aLAP1, fluorescence, higher = more signal;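 note: lysate comes from COS7 cells expressing LAP1 and is applied at 0.3 µg/mL; score merges spot fluorescence near 667 nm with signal-to-noise over triplicate slides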
Sam68 (KHDRBS1) = experiment: compounds binding KHDRBS1 protein – biochemical, small-molecule microarray, 635 nm fluorescence, primary screen (AID 1125); conditions: higher = more signal;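 note: score merges 667 nm channel intensity with signal to noise over triplicate slides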
[7] = tested on: Chordin-like protein 2 (CHRDL2); experiment: compounds binding chordin-like 2 – biochemical, small-molecule microarray, 635 nm fluorescence, primary screen (AID 1126); conditions: fluorescence 635 nm, higher = more signal;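 note: printed compound slides probed with Chrdl2 protein at 4 µg/mL for 1 h at 4 C; score merges 667 nm emission intensity with signal to noise over three replicate slides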
[8] = molecular target: Concanavalin-A (Canavalia ensiformis) (UniProt P02866); experiment: compounds binding concanavalin A lectin – biochemical, small-molecule microarray, Alexa647 label, 635 nm, artefact control for SMM control protein annotation, primary screen (AID 1127); conditions: ConA-A647 binding fluorescence, higher = more signal;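 note: z combines 667 nm emission intensity with signal-to-noise across three replicate slides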
[9] = compounds binding Alexa647 anti-His antibody – biochemical, small-molecule microarray, 635 nm fluorescence, artefact control for SMM control protein annotation, primary screen (AID 1128); conditions: higher = more signal;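 note: score merges feature fluorescence with signal-to-noise for each printed compound spot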
[10] = tested on: Human papillomavirus type 1a E7 protein (residues 1-88); experiment: HPV1a E7 small-molecule binders, primary screen, biochemical, small-molecule microarray, residues 1-88, 635 nm (AID 1129); conditions: small-molecule microarray binding, fluorescence 635 nm; higher = more signal
[11] = molecular target: Focal adhesion kinase 1 (Homo sapiens) (UniProt Q05397); experiment: PTK2 protein binding on printed compound slides – biochemical, small-molecule microarray, 635/667 nm fluorescence, BSA, DTT, primary screen (AID 1130); conditions: 635 nm fluorescence, higher = more signal;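 note: composite of spot emission at 667 nm and signal to noise over triplicate slides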
[12] = tested on: Fibrinogen (Alexa647-labelled); experiment: Alexa647-fibrinogen binding to printed small molecules – biochemical, small-molecule microarray, 635/667 nm fluorescence, artefact control for SMM control-protein annotation, profiling panel (AID 1131); conditions: fibrinogen-A647 binding fluorescence, higher = more signal;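 note: z-score merges 667 nm fluorescence with per-spot signal-to-noise over triplicate slides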
[13] = molecular target: Follistatin (Homo sapiens) (UniProt P19883); experiment: FST protein binding to printed compounds – biochemical, small-molecule microarray, 635/667 nm fluorescence, primary screen (AID 1132); conditions: 635 nm fluorescence, higher = more signal
[14] = molecular target: Fibroblast growth factor 2 (Homo sapiens) (UniProt P09038); experiment: basic fibroblast growth factor binding to printed compounds – biochemical, small-molecule microarray, 635/667 nm fluorescence, primary screen (AID 1133); conditions: FGF2, fluorescence 635/667, higher = more signal
[15] = JC-1 mitochondrial potential readout, lung cancer cells – cell-based, A549, JC-1 fluorescence, basal, 24 h, 100 nL, profiling panel (AID 1138); conditions: higher = more signal;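 note: A549 lung adenocarcinoma cells under basal conditions with no added stimulus; test concentration not given here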
Lefty1 = Lefty1 protein binding to printed compounds – biochemical, small-molecule microarray, 635/667 nm fluorescence, primary screen (AID 1139); conditions: fluorescence 635/667, higher = more signal
[16] = tested on: wheat germ agglutinin (Triticum aestivum), Alexa647-labelled; experiment: Alexa647-WGA lectin binding to printed small molecules – biochemical, small-molecule microarray, 635/667 nm fluorescence, artefact control for SMM control-protein annotation, profiling panel (AID 1140); conditions: WGA-A647 binding, 635 nm fluorescence, higher = more signal;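 note: score merges 667 nm feature emission with signal to noise over triplicate slides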
[17] = molecular target: Luciferin 4-monooxygenase (Photinus pyralis) (UniProt P08659); experiment: inhibition of purified Photinus pyralis luciferase – biochemical, luminescence, purified enzyme, 2006 set, primary screen (AID 1141); conditions: purified firefly luciferase, SteadyGlo luminescence, 30 min; higher = more signal, called active from +8 up or from −8 down;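 note: cell-free assay with purified firefly luciferase at 100 ng per well in PBS; test concentration not given here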
Chain of Luciferin 4-monooxygenase (Photinus pyralis) (P08659 whole entry, looked up): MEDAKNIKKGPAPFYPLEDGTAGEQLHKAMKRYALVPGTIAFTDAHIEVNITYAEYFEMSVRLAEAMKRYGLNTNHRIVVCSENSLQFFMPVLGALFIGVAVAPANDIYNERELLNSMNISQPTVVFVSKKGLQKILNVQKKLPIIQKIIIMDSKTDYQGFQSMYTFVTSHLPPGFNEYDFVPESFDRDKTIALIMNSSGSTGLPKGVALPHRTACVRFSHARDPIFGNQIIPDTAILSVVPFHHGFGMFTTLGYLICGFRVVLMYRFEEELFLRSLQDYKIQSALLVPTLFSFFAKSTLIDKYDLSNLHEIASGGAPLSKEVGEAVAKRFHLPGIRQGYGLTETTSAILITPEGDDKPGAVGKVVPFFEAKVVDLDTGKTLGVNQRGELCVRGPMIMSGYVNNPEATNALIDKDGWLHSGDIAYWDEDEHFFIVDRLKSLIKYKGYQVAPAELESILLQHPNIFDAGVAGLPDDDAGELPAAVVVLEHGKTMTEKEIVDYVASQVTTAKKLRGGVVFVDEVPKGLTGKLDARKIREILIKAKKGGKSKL

Chain of Concanavalin-A (Canavalia ensiformis) (P02866 whole entry, looked up): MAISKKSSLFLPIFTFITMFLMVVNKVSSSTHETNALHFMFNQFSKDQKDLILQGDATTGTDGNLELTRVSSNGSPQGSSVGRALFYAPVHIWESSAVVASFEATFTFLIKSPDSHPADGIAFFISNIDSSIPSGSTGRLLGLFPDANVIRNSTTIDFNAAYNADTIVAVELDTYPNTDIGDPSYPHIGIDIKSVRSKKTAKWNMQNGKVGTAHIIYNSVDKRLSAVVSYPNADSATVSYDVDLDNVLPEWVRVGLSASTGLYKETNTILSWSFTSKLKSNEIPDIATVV
Chain of Follistatin (Homo sapiens) (P19883 whole entry, looked up): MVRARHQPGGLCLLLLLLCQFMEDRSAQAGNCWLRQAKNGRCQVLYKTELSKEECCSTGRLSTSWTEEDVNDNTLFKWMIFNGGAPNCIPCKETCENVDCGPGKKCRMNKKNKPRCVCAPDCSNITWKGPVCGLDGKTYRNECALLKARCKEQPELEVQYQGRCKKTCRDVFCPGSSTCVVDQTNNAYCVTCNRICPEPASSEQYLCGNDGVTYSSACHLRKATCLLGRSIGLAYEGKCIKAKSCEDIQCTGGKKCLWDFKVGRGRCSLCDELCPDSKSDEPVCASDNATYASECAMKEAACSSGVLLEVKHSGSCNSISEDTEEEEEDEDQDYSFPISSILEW
Chain of Albumin (Bos taurus) (P02769 whole entry, looked up): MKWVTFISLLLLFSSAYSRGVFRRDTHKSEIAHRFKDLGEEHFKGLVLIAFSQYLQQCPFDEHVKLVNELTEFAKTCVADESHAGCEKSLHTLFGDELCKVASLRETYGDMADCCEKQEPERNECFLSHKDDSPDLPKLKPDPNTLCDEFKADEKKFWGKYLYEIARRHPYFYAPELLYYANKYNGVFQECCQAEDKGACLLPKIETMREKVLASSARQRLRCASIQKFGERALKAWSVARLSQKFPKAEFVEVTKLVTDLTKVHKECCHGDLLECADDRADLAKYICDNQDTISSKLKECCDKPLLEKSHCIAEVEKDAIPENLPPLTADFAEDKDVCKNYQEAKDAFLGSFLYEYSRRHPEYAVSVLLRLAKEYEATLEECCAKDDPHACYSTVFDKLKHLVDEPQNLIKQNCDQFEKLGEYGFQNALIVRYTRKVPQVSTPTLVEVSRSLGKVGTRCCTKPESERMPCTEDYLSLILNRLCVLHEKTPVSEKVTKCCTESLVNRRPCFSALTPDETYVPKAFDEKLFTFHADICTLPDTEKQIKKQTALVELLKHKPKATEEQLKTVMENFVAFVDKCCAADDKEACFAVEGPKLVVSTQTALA
Chain of Fibroblast growth factor 2 (Homo sapiens) (P09038 whole entry, looked up): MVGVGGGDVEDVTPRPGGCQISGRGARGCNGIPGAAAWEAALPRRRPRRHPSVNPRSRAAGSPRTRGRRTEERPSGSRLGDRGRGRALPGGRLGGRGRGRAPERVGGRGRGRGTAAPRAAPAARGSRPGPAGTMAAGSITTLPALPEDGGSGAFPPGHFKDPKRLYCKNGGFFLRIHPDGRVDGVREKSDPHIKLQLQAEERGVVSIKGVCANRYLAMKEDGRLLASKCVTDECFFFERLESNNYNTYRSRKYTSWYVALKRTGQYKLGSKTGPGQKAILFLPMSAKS
Chain of Focal adhesion kinase 1 (Homo sapiens) (Q05397 whole entry, looked up): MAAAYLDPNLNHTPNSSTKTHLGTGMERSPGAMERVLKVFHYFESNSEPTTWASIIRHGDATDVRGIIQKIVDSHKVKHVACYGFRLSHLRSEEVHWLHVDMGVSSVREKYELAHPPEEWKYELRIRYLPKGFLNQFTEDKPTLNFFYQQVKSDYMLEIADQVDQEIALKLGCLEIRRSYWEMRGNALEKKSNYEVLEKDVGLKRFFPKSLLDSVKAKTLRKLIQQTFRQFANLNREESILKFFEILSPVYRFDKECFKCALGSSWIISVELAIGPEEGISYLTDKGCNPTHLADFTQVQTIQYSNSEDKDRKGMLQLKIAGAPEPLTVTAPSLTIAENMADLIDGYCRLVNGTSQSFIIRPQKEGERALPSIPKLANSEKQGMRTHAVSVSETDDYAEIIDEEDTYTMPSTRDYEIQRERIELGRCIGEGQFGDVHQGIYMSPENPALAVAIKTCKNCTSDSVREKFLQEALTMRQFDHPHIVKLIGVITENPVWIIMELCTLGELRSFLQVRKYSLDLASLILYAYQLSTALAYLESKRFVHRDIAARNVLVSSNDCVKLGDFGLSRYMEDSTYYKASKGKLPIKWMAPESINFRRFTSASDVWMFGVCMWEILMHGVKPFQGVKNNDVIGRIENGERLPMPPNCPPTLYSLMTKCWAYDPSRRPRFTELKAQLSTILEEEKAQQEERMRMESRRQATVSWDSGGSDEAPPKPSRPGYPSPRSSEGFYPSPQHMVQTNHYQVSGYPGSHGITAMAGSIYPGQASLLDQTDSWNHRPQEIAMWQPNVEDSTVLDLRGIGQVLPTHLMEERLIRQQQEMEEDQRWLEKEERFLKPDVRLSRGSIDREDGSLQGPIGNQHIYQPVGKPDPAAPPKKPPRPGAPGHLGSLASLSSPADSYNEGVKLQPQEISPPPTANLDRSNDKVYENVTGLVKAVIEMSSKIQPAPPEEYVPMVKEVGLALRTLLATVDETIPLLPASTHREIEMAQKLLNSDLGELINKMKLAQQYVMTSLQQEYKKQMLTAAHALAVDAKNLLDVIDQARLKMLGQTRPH

Structure (SMILES) | composite z-score (Albumin (Bos taurus)) | composite Z-score [1] | composite z-score [2] | composite z-score [3] | composite z-score [4] | composite z-score [5] | composite z-score [6] | composite z-score (Sam68 (KHDRBS1)) | composite z-score [7] | composite z-score [8] | composite z-score [9] | composite z-score [10] | composite z-score [11] | composite z-score [12] | composite z-score [13] | composite z-score [14] | z-score [15] | composite z-score (Lefty1) | composite z-score [16] | z-score [17]
CC[C@H](C)C(=O)O[C@H]1CC[C@]2(C)C3=C(CCC2C1(C)C)[C@]1(C)CC[C@H]([C@H](C)CCCC(C)C)[C@@]1(C)CC3 (stereo not given in full) | -0.0017 | -0.014 (inactive) | -0.0947 | -0.146 | -0.0247 | 0.627 | -0.329 | 0.329 | 0.367 | 0.515 | 0.226 | 0.666 | 0.122 | 0.367 | 0.538 | 0.35 | 1.15 | 0.721 | 0.0438 | -1.4 (inactive)
COc1ccc(CCNC(=O)[C@@]2(C)c3ccccc3C(=O)N(Cc3cc(C(F)(F)F)cc(C(F)(F)F)c3)[C@H]2c2ccc(CO)cc2)cc1 | 0.0386 | 0.793 (inactive) | -0.179 | -0.161 | 0.643 | 2.41 | 0.558 | 1.13 | 0.394 | 0.308 | 0.202 | 1.07 | 0.431 | -0.0796 | 1.19 | 0.491 | 0.502 | 0.0292 | 0.367 | -0.868 (inactive)
O=C1N(CCS(=O)(=O)c2ccccc2)c2ccccc2[C@@H]2OC(c3ccc(OCCCO)cc3)=N[C@]12CCS(=O)(=O)c1ccccc1 | 0.929 | 0.759 (inactive) | 0.0496 | 0.0684 | 0.503 | 2.8 | 1.21 | 1.29 | 1.1 | 1.15 | 0.7 | 1.2 | 0.575 | 0.922 | 1.38 | 1.5 | -1.59 | 0.553 | 0.465 | -3.78 (inactive)
CCCC=C(CCC)[C@@H](NS(=O)(=O)c1ccc(Cl)cc1)c1ccccc1 | 0.046 | -0.0223 (inactive) | -0.056 | 0.194 | 0.281 | 0.829 | 1.28 | 0.127 | -0.845 | 0.205 | 1.12 | -0.382 | 0.884 | 0.522 | -0.883 | -0.919 | -0.576 | -1.17 | 0.303 | 1.8 (inactive)
CC(C)C[C@@H]1NC(=O)[C@H]2C[C@@H](C(=O)NCCCCCCNC(=O)CS)[C@@H](c3ccc(O)cc3)N2C1=O | 0.291 | 0.741 (inactive) | -0.0581 | 0.0018 | 0.665 | 1.73 | 0.0905 | 1.3 | 0.986 | 1.11 | 2.26 | 1.22 | 0.87 | 0.0675 | 1.3 | 1.78 | -1.02 | 0.543 | 0.0059 | -0.938 (inactive)
CCCCCCc1nc(-c2ccc(OC)nc2)cc2c1[Si](C(C)C)(C(C)C)OC2 | -0.361 | 0.582 (inactive) | -0.0858 | -0.104 | 0.445 | -0.689 | -0.293 | -0.299 | -0.0659 | 0.502 | -0.102 | -0.493 | -0.206 | -0.137 | -0.0974 | -0.206 | -1.46 | -0.0037 | -0.218 | 0.997 (inactive)
CC#CCO[Si](C#CCCCCCC)(C(C)C)C(C)C | -0.611 | -0.244 (inactive) | -0.597 | -0.192 | -0.553 | -0.0607 | -0.529 | 0.204 | -2.33 | -2.41 | -0.19 | -0.419 | -0.103 | -1.49 | -2.99 | -2.42 | -0.996 | -1.93 | 0.064 | 0.944 (inactive)
COCCOC(=O)N1C(=O)[C@@]2(c3cc(C#CC4=CCCCC4)ccc31)[C@H](c1ccccc1OCCO)N1[C@H](c3ccccc3)[C@H](c3ccccc3)OC(=O)[C@H]1[C@@H]2C(N)=O | -0.0123 | -0.463 (inactive) | 0.0174 | -0.0728 | 0.265 | 1.14 | 0.561 | 1.28 | 0.492 | 1.13 | 1.48 | 1.17 | 0.539 | 0.83 | 1.06 | 1.36 | -1.8 | 0.91 | -0.0974 | -1.74 (inactive)
C[N+](C)(C)CCCCCCNC(=O)[C@H]1C[C@H]2C(=O)NCC(=O)N2[C@H]1c1cccc(OCCO)c1 | -0.27 | 0.536 (inactive) | 0.11 | -0.0877 | 0.594 | 1.05 | 0.662 | 0.562 | 1.36 | 0.907 | 3.03 | 0.283 | -0.27 | 0.0104 | 1.13 | 1.63 | -0.883 | 1.6 | 0.273 | -0.0987 (inactive)
O=C1OCCC/C=C\[C@H]2OC34C=CCN(Cc5ccccc5)C(=O)[C@H]3N(CCCCCO)C(=O)[C@@H]4C12 (stereo not given in full) | 0.499 | -0.615 (inactive) | -0.366 | -0.112 | 0.861 | 3.41 | 1.65 | -0.904 | -0.906 | -1.64 | -0.862 | -1.2 | -0.603 | -1.62 | -1.07 | -0.883 | 0.537 | -0.696 | -1.09 | -0.984 (inactive)
C=C(COC)C(=O)CC[C@@H](OC(C)=O)c1ccc(OCCO)cc1 | -0.561 | 0.392 (inactive) | 0.0426 | -0.125 | 0.648 | 0.206 | -0.217 | 0.744 | -0.127 | 0.891 | 0.476 | -0.358 | -0.822 | -0.467 | 1.25 | 0.945 | -0.576 | 0.843 | 0.774 | -1.73 (inactive)
